Bioassay records: PubChem, National Center for Advancing Translational Sciences (NCATS)
Rows were chosen to be rich in hits. Some 2.4% of all compounds tested hit in one or more screens of this group.
D2 antagonist: antagonists of human D2 dopamine receptor. inhibition, % at 10 µM. HEK293 TREx D2 cells, calcium flux, dopamine EC80. AID 485344. actives 2% (n = 340,000); in the data active = inhibition above about 30%; inactive = below that, where a call was filed; note: 0% is about no effect
Target sequence (P14416 whole entry, looked up): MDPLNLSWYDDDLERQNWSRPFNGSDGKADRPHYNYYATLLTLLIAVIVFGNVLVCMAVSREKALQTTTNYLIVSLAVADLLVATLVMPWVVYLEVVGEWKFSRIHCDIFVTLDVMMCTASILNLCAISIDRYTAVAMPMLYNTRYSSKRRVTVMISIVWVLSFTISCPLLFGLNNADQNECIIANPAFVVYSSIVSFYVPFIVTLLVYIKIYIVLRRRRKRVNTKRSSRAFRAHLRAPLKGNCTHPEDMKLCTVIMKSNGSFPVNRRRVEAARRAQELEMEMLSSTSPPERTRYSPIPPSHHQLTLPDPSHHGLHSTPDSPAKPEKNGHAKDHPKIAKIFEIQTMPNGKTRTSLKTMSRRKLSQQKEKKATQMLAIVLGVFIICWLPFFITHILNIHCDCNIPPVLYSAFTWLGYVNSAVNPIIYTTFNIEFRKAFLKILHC
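Compounds are added to dye-loaded, induced HEK293 T-REx cells coupled to calcium release via D2; after a 3 min kinetic read an EC80 dopamine stimulus is given and fluorescence is recorded for 3 more min.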
D2 PAM-1: positive allosteric modulators of human D2 dopamine receptor. potentiation, % at 10 µM. actives 0.34% (n = 340,000). HEK293 T-REx D2, calcium flux, EC20 dopamine potentiation. P14416. AID 485347;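 active = potentiation over 3 SD above the plate norm, cut at about 30% in these data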; note: 0% is about no effect
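Potentiation of an EC20 dopamine calcium response is measured in a force-coupled, tetracycline-inducible Hek293 Trex D2 line. Compound-only kinetic reads over 180 s flag agonists before dopamine addition.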
D2 ag-1: human D2 receptor agonism in beta-arrestin assay; activation, % (no concentration beside the values); P14416; AID 624465; DiscoveRx PathHunter D2 beta-arrestin, luminescence, 90 min; 100% = 57 uM dopamine signal; actives 0.084% (n = 360,000); in the data active = activation above about 40%
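Agonist mode: compounds alone added to overnight-plated D2 PathHunter cells for 90 min at 37 C, with 57 uM final dopamine (EC100) defining full response. Beta-arrestin recruitment detected by chemiluminescent reagent, read after 1 h at ambient temperature.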
D2 ag-2: agonists of human D2 dopamine receptor; AID 485358; HEK293 T-REx D2 cells, calcium flux agonist mode; activation, % at 2 µM; actives 0.53% (n = 340,000); P14416;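 active = activation over 3 SD above normal in the single-dose calcium agonist read, cut at about 30% in these data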; note: 0% is about no effect
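Tetracycline-induced HEK293 Trex cells with D2 receptor force-coupled to calcium signaling, plated overnight at 30 C and loaded with no-wash calcium dye. Calcium flux read kinetically for 180 s after compound addition; responses flag agonists.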
D2 PAM-2: positive allosteric modulators of human D2 dopamine receptor; DiscoveRx D2 beta-arrestin cells, luminescence, 90 min; 100% = 57 uM dopamine signal; potentiation, % (no concentration beside the values); actives 0.23% (n = 360,000); AID 624464; in the data active = potentiation above about 50%
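D2 cells co-treated with compound plus 50 nM dopamine (EC20) for 90 min at 37 deg C to detect potentiation. Beta-arrestin recruitment was read as enzyme-fragment luminescence after 1 h at ambient temperature. Full response was set by 57 uM dopamine.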
* hit, by the source's call; x = no result shown.

SMILES	D2 antagonist	D2 PAM-1	D2 ag-1	D2 ag-2	D2 PAM-2
Cc1onc(-c2ccc(Cl)cc2Cl)c1C(=O)/C=C/N(C)C	16.2	-1.3	-3.7	-0.1	-12.5
O=C(C1CCCO1)N1CCN(C(=S)Nc2ccc(F)cc2)CC1 (stereo not drawn)	41.0*	0.6	1.8	1.4	-4.3
CCc1cnc2c(c1SCCC(C)C)c(=O)n(C)c(=O)n2C	x	15.0	x	1.9	x
CSc1nn(Cc2cccc(Cl)c2)c(N(C(C)=O)C(C)=O)c1S(=O)(=O)c1ccccc1	x	2.1	x	0.4	x
COCCNC(=S)N(CCc1c(C)[nH]c2ccc(F)cc12)Cc1cccs1	30.0*	-0.8	-0.5	2.0	-11.7
COc1cccc(-c2nc(-c3ccccc3)c(-c3ccccc3)[nH]2)c1OCC(=O)O	-5.9	-3.9	4.8	1.1	65.4*
Cc1cccc(-n2c(-c3ccco3)nc3nc4ccccc4nc32)c1	69.6*	-3.1	x	-1.0	x
CCCCN1C(=O)c2[nH]nc(-c3ccccc3O)c2C1c1ccc(OCc2ccccc2)cc1 (stereo not drawn)	x	-1.0	x	-0.3	x
CC1CCCC(C)N1CCCNC(=O)Cn1ncc2c([nH]c3ccccc32)c1=O (stereo not drawn)	7.8	-3.5	1.5	0.1	-8.7
O=C(Cc1ccccc1)NCC(=O)N1CCCC1	34.6*	5.2	-2.8	1.5	-6.3
Cc1ccc(C(=S)N2CCN(Cc3ccccc3)CC2)cc1	65.1*	-27.5	1.6	-1.6	-11.1
Cc1ccc(-c2nnn3c2nc(NCC(C)c2ccccc2)c2ccccc23)cc1 (stereo not drawn)	x	3.9	x	0.3	x
Cc1ccccc1C(=O)NNC(=O)c1ccoc1C	x	x	-0.1	x	-4.7
CCOC(=O)C1CCN(S(=O)(=O)CCNC(=O)c2ccc(F)cc2)CC1	30.3*	28.0	2.4	0.3	5.0
O=c1nc2ccccc2c2n1CC(CN1CCN(C(c3ccccc3)c3ccccc3)CC1)N2 (stereo not drawn)	47.2*	-27.0	-0.5	-0.6	-15.6
CCc1noc(C)c1C(=O)NNC(=O)c1nn(CC)c(=O)c2ccccc12	12.1	-0.9	-5.3	-1.2	25.5
Cc1sc(-n2cccc2)c(C(C)NC(=O)Nc2ccccc2Cl)c1C (stereo not drawn)	x	x	x	0.4	x
C[C@H](CO)N1C[C@H](C)[C@@H](CN(C)S(=O)(=O)c2ccc(F)cc2)Oc2ccc(NC(=O)Cc3ccccc3)cc2C1=O	x	x	-0.1	x	-0.7
Cc1c(/C=N\NC(=O)C2COc3ccc(C(C)(C)C)cc3O2)c2ccccc2n1C (stereo not drawn)	58.0*	-9.7	44.8*	1.2	118.0*
CCCn1c(C)nc2cc(Cl)c(N3CCN(c4nc(-c5ccc(C)cc5)cs4)CC3)cc21	40.0*	3.1	-2.5	-0.4	-10.5
FC(F)(F)c1cccc(N2CCN(CC3CC=CCC3)CC2)c1 (stereo not drawn)	73.2*	-24.4	0.8	0.6	-29.8
CC(C)(C)c1ccc2c(c1)OC(C(=O)N/N=C\c1ccccn1)CO2 (stereo not drawn)	13.1	21.1	1.5	0.6	0.0
Cc1ccc(-n2ncc(C(=O)NCc3ccccc3)c2C2CCN(C(=O)OC(C)(C)C)CC2)cc1	x	-10.4	x	-0.6	x
COc1ccccc1C(=O)COC(=O)Cc1n[nH]c(=O)c2ccccc12	x	-10.7	-4.6	x	-0.6
CCN(CCCNC(=O)CSc1cc(=O)n(CC)c2ccccc12)c1cccc(C)c1	x	7.9	x	0.6	x
SMILES	D2 antagonist	D2 PAM-1	D2 ag-1	D2 ag-2	D2 PAM-2
COc1ccc(Cl)cc1NC(=O)c1noc2c1CCCC2	31.3*	18.4	-5.6	1.1	-3.6
NC(c1csc(NC(=O)Nc2ccc(OC(F)(F)F)cc2)n1)C1CCCCC1 (stereo not drawn)	x	x	4.5	x	8.4
CN1CCc2nc(SCCOc3ccccc3)c(C#N)cc2C1	30.9*	x	-2.7	0.0	-22.9
Cc1cccc(/C=N\NC(=O)c2ccc(Cl)cc2)c1O	30.2*	-31.4	-0.3	-1.4	-14.5
Cc1c(C(=O)N2CCCCCC2)nnn1-c1nonc1N	40.8*	1.2	-2.9	0.5	-21.0
Cc1cccc(-c2nc(CS(=O)CC(=O)NCc3cccs3)c(C)o2)c1 (stereo not drawn)	39.1*	3.2	-9.4	0.1	-2.9
COC(=O)c1cc(NC(=O)CN(c2ccccc2)S(=O)(=O)N(C)C)ccc1Cl	x	6.6	x	x	x
